Source: the supplement of paper PMC10849652
Targets with a hit are over-represented here; the source holds about 7,900 in all. About 0.6% of all pairs of compound and target were hits.

Assays:
Assay in all cases: log2 fold change, soluble protein after heating vs DMSO (PISA); higher = thermal stabilisation; K562 cells, 10 uM, 30 min; active = over 0.2 and 3.5 SD of the protein, either way, in both replicates (recomputed)
[1] = compound: NC(=O)Nc1cc(-c2cccc(F)c2)sc1C(=O)N[C@H]1CCCNC1
In short: (§1)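 Thermal stability values are relative to control samples and come from duplicates. They are expressed as log2 fold changes. For measurement, K562 cells (2×10^6 cells/mL) received 10 μM compound for 30 min, and aliquots were heated for 3 min over 48°C-58°C, pooled, and extracted at 4°C in PBS with 0.5% NP-40. Soluble protein, the supernatant after 21,000xg for 90 min, was quantified by TMTpro 16plex LC-MS/MS with equalised channel sums.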

[2] = compound: NC(=O)c1cnc(N[C@@H]2CCCC[C@@H]2N)nc1Nc1cccc(-n2nccn2)c1
In short: as §1

[3] = compound: NC1(c2ccc(-c3nc4ccn5c(=O)[nH]nc5c4cc3-c3ccccc3)cc2)CCC1
In short: as §1

[4] = compound: NCC(=O)Nc1ccc(-n2nc(C(F)(F)F)cc2-c2ccc3c(ccc4ccccc43)c2)cc1
In short: as §1

[5] = compound: Nc1ccccc1NC(=O)c1ccc(CNC(=O)OCc2cccnc2)cc1 [entinostat]
In short: as §1

[6] = compound: O=C(CCCCCCC(=O)Nc1ccccc1)NO [vorinostat]
In short: as §1

[7] = compound: O=C(CCCCCCNC(=O)c1cnc(N(c2ccccc2)c2ccccc2Cl)nc1)NO [citarinostat]
In short: as §1

[8] = compound: O=C(O)c1ccc2c(c1)nc(Nc1cccc(Cl)c1)c1ccncc12 [silmitasertib]
In short: as §1

[9] = compound: O=C1NC(=O)C(c2cnc3ccccn23)=C1c1cn2c3c(cc(F)cc13)CN(C(=O)N1CCCCC1)CC2
In short: as §1

[10] = compound: c1cc(OCCN2CCCCC2)cc(-c2n[nH]c3ccc(-c4nnc[nH]4)cc23)c1
In short: as §1

[11] = compound: c1cn2cc(-c3ccc4cn[nH]c4c3)nc(Nc3ccc(N4CCOCC4)cc3)c2n1 [entospletinib]
In short: as §1

Measured: log2 fold change

TMEM161A (UniProt Q9NX61)
inactive: [1] 0.043 | [2] 0.012 | [3] -0.132 | [4] -0.101 | [5] 0.049 | [6] 0.006 | [7] 0.083 | [8] -0.023 | [9] -0.009 | [10] -0.098 | [11] -0.026

TUBAL3 (UniProt A6NHL2)
inactive: [1] 0 | [2] -0.082 | [3] -0.006 | [4] 0.031 | [5] 0.061 | [6] 0.037 | [7] -0.06 | [8] 0.087 | [9] 0.059 | [10] -0.291 | [11] -0.351

USP24 (UniProt Q9UPU5)
inactive: [1] 0.18 | [2] 0.079 | [3] -0.053 | [4] 0.07 | [5] -0.095 | [6] -0.012 | [7] 0.012 | [8] 0.188 | [9] -0.2 | [10] 0.11 | [11] 0.016

TRIP10 isoform 2 (UniProt Q15642)
inactive: [1] -0.067 | [2] 0.057 | [3] -0.065 | [5] -0.2 | [6] 0.026 | [7] -0.11 | [8] -0.065 | [9] -0.052 | [10] 0.008 | [11] 0.062
active: [4] -0.849

VPS39 (UniProt Q96JC1)
inactive: [1] 0.026 | [2] -0.119 | [3] -0.195 | [4] -0.039 | [5] 0.05 | [6] 0.101 | [7] 0.01 | [8] -0.004 | [9] 0.055 | [10] -0.042 | [11] -0.007

TMEM9B (UniProt Q9NQ34)
inactive: [1] -0.025 | [2] 0.004 | [3] -0.093 | [4] -0.111 | [5] 0.025 | [6] 0.051 | [7] 0.023 | [8] 0.038 | [9] 0.043 | [10] -0.121 | [11] -0.049

WDR37 isoform 2 (UniProt Q9Y2I8)
inactive: [1] -0.041 | [2] -0.01 | [3] -0.052 | [4] -0.08 | [5] -0.004 | [6] -0.068 | [7] -0.012 | [8] -0.059 | [9] 0.032 | [10] -0.162 | [11] -0.004

VPS13B (UniProt Q7Z7G8)
inactive: [1] -0.064 | [2] -0.033 | [3] -0.069 | [4] -0.039 | [5] -0.033 | [6] 0.041 | [7] 0.018 | [8] 0.038 | [9] -0.043 | [10] -0.03 | [11] 0.053

TRAPPC8 (UniProt Q9Y2L5)
UniProt Q9Y2L5, sequence (Q9Y2L5 whole entry, looked up): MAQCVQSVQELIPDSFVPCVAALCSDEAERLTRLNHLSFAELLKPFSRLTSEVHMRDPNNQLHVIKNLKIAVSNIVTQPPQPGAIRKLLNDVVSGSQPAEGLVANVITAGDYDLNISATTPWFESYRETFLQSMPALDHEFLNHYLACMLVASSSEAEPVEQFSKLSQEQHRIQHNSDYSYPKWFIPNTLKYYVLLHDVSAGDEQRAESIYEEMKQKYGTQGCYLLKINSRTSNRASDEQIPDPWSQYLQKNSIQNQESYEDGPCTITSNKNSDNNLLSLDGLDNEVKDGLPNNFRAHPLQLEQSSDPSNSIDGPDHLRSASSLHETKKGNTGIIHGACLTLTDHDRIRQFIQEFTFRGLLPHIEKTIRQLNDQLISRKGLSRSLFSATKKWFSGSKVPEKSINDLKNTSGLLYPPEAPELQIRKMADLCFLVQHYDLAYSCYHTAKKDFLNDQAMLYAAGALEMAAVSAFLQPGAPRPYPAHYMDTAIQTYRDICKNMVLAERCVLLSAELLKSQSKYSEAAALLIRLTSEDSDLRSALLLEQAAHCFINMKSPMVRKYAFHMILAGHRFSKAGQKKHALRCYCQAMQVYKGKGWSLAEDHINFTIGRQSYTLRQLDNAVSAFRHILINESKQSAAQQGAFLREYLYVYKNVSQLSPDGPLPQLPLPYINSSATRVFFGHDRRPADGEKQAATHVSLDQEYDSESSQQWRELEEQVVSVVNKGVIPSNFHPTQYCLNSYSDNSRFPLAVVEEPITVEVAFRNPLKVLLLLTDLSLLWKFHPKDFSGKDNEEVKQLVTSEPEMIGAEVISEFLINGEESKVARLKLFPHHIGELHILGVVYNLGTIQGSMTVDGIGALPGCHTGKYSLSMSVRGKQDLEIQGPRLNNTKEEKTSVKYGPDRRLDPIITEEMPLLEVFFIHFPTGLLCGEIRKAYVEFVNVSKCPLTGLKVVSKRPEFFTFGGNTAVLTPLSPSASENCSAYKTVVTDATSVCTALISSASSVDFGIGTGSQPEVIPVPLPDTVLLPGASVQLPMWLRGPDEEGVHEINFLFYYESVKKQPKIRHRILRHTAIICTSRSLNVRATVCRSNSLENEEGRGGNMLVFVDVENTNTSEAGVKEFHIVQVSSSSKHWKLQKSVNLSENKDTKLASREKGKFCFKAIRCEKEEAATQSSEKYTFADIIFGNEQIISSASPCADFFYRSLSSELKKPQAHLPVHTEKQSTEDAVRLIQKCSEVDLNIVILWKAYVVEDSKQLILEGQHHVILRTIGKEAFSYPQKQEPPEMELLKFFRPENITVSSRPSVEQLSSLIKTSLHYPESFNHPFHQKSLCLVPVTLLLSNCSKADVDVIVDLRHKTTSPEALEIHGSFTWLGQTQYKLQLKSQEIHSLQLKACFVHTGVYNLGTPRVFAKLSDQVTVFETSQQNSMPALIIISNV
inactive: [1] -0.039 | [2] -0.082 | [3] -0.168 | [4] -0.028 | [5] 0.042 | [6] 0.053 | [7] 0.051 | [8] 0.07 | [9] -0.016 | [10] -0.205 | [11] 0.004

UBAP1 isoform 4 (UniProt Q9NZ09)
inactive: [1] -0.035 | [2] -0.005 | [3] -0.052 | [4] 0.002 | [5] -0.027 | [6] -0.019 | [7] 0.193 | [8] 0.064 | [9] -0.032 | [10] -0.049 | [11] 0.005

VRK1 (UniProt Q99986)
inactive: [1] -0.056 | [2] 0.025 | [3] -0.11 | [4] -0.144 | [5] 0.059 | [6] 0.046 | [7] 0.023 | [8] -0.028 | [9] -0.138 | [10] 0.063 | [11] -0.149

WDR4 (UniProt P57081)
inactive: [1] -0.094 | [2] 0.021 | [3] -0.089 | [4] -0.003 | [5] -0.04 | [6] -0.009 | [7] 0.046 | [8] -0.038 | [9] -0.161 | [10] -0.011 | [11] -0.027

USP34 (UniProt Q70CQ2)
inactive: [1] 0.012 | [2] -0.08 | [3] -0.131 | [4] -0.02 | [5] 0.024 | [6] 0.118 | [7] 0.123 | [8] 0.045 | [9] -0.008 | [10] -0.074 | [11] -0.002

WDR47 (UniProt O94967)
UniProt O94967, sequence (O94967 whole entry, looked up): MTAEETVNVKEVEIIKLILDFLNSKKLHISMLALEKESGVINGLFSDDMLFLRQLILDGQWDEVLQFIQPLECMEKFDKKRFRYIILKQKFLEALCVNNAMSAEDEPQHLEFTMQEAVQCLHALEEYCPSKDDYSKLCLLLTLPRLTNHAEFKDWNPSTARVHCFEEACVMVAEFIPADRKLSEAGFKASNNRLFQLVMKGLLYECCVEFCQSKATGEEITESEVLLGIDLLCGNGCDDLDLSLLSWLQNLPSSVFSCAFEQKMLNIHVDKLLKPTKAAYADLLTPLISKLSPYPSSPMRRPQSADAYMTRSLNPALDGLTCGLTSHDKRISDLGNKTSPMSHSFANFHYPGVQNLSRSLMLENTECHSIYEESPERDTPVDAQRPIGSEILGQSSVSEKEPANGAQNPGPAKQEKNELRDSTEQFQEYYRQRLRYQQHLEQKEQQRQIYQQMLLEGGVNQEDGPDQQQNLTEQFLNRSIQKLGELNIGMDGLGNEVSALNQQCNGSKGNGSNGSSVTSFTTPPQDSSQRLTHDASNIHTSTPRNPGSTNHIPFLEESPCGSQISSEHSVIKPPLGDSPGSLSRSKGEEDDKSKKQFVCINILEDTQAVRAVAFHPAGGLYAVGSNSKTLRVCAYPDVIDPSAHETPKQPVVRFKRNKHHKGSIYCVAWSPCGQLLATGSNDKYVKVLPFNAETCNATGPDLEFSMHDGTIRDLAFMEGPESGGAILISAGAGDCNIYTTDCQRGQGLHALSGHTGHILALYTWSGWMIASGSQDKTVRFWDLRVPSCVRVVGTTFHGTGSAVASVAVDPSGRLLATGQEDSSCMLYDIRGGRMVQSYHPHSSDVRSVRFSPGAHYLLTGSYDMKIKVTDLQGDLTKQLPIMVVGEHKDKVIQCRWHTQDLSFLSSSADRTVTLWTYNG
inactive: [1] 0.072 | [2] -0.023 | [4] -0.065 | [5] 0.002 | [6] -0.014 | [7] 0.014 | [8] 0.089 | [9] 0.004 | [10] 0.282 | [11] 0.011
active: [3] -0.224

VPS51 (UniProt Q9UID3)
UniProt Q9UID3, sequence (Q9UID3 whole entry, looked up): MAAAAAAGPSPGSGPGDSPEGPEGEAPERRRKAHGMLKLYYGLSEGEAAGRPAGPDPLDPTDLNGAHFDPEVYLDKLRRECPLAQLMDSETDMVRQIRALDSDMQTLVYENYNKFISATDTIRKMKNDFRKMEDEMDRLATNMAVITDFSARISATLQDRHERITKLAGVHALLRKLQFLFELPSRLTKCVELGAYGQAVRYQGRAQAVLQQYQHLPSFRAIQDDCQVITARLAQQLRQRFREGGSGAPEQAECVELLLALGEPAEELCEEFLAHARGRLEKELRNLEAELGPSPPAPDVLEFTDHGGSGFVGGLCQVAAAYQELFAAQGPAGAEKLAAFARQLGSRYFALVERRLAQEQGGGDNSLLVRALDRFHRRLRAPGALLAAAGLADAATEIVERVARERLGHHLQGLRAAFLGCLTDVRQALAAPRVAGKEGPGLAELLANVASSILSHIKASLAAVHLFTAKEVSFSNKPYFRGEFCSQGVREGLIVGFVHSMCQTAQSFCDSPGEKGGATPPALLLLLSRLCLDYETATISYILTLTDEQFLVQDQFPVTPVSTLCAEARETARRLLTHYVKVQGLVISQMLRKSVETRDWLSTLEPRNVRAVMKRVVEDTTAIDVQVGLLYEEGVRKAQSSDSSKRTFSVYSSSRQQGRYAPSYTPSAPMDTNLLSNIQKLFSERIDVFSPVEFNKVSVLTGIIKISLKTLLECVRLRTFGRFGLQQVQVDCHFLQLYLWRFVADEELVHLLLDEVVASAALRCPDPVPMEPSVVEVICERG
inactive: [1] -0.02 | [2] -0.119 | [3] -0.082 | [4] -0.048 | [5] 0.07 | [6] -0.035 | [7] -0.002 | [8] 0.068 | [9] 0.022 | [10] 0.1 | [11] 0.007

TMEM70 (UniProt Q9BUB7)
inactive: [1] -0.058 | [2] -0.125 | [3] -0.162 | [4] -0.137 | [5] 0.005 | [6] 0.031 | [7] 0.047 | [8] 0.019 | [9] -0.045 | [10] -0.003 | [11] -0.009

TTC4 (UniProt O95801)
UniProt O95801, sequence (O95801 whole entry, looked up): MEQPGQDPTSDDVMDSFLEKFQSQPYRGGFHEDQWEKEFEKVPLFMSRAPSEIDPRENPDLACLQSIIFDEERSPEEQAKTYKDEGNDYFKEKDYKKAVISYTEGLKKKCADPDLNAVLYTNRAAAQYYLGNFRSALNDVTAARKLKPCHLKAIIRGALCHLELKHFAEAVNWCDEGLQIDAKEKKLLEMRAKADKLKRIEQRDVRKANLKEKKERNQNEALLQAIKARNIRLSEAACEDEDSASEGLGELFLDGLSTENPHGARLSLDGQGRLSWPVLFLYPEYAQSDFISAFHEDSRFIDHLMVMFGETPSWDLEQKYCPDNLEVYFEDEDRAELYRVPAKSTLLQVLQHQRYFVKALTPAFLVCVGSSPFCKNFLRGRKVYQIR
inactive: [1] -0.071 | [2] -0.047 | [3] -0.064 | [4] -0.073 | [5] 0.069 | [6] 0.077 | [7] 0.064 | [8] 0.074 | [9] -0.051 | [10] -0.014 | [11] -0.002

TRMT10A (UniProt Q8TBZ6)
inactive: [1] 0.015 | [2] -0.005 | [3] -0.075 | [4] -0.109 | [5] -0.039 | [6] -0.003 | [7] -0.013 | [8] -0.023 | [9] 0.007 | [10] -0.02 | [11] -0.055

WAPL isoform 3 (UniProt Q7Z5K2)
UniProt Q7Z5K2, sequence (Q7Z5K2 whole entry, looked up): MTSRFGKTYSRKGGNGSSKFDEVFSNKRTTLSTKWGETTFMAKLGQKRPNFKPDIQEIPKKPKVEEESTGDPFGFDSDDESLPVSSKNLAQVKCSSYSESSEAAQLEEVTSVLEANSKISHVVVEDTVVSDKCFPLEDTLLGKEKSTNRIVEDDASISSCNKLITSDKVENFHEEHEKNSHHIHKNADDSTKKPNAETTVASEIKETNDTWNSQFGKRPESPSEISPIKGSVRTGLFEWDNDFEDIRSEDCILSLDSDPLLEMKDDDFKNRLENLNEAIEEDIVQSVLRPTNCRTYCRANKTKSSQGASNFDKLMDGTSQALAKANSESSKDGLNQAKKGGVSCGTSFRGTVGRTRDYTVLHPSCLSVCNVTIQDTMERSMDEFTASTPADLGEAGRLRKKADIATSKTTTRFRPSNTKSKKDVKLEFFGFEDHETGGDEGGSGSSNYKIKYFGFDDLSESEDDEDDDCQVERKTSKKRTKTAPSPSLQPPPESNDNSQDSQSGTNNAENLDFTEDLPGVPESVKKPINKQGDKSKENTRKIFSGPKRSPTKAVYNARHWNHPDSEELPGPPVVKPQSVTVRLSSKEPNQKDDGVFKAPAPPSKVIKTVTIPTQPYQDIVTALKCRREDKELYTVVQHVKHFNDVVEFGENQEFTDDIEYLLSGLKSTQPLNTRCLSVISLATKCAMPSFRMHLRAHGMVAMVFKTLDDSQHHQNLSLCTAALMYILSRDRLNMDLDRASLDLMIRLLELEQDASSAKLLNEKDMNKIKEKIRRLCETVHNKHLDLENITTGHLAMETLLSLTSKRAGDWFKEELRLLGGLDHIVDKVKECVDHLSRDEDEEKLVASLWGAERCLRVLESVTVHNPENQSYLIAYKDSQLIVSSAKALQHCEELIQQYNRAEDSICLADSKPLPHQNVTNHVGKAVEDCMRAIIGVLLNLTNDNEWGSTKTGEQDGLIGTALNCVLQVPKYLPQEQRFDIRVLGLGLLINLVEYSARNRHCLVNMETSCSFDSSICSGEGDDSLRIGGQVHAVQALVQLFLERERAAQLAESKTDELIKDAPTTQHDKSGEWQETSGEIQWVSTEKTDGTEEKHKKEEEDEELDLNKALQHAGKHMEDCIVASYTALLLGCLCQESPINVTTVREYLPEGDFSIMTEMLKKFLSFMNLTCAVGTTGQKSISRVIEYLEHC
active: [3] -0.423
inactive: [1] -0.009 | [2] -0.033 | [4] -0.066 | [5] 0.01 | [6] 0.082 | [7] 0.198 | [8] 0.067 | [9] -0.148 | [10] 0.078 | [11] -0.037

TRAM1 (UniProt Q15629)
inactive: [1] -0.104 | [2] -0.073 | [3] -0.162 | [4] -0.196 | [5] -0.075 | [6] 0.034 | [7] -0.083 | [8] 0.066 | [9] 0.025 | [10] -0.021 | [11] 0.145

UBE2S (UniProt Q16763)
inactive: [1] -0.04 | [2] -0.043 | [3] -0.033 | [4] -0.086 | [5] -0.026 | [6] 0.002 | [7] 0.072 | [8] 0.069 | [9] -0.106 | [10] -0.032 | [11] -0.029

TUBA4A (UniProt P68366)
inactive: [1] 0.004 | [2] -0.02 | [3] -0.063 | [4] 0.028 | [5] -0.024 | [6] 0.062 | [7] 0.031 | [8] -0.065 | [9] -0.059 | [10] 0.009 | [11] -0.031

TPM2 (UniProt P07951)
inactive: [1] 0.119 | [2] 0.081 | [3] 0.157 | [4] 0.201 | [5] 0.077 | [6] -0.077 | [7] 0.103 | [8] -0.07 | [9] 0.162 | [10] 0.171 | [11] -0.069

TMEM177 (UniProt Q53S58)
UniProt Q53S58, sequence (Q53S58 whole entry, looked up): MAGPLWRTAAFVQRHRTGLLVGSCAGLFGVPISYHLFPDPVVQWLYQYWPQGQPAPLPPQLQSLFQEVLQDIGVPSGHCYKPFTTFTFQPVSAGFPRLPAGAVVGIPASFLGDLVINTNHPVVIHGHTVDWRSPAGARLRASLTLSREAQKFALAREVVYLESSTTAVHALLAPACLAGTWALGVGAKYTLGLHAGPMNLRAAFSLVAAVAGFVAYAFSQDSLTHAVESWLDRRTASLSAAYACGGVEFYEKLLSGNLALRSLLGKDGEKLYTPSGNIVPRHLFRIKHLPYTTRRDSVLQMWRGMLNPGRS
active: [4] 0.347
inactive: [1] -0.014 | [2] -0.008 | [3] -0.043 | [5] -0.021 | [6] -0.048 | [7] 0.068 | [8] -0.019 | [9] 0.048 | [10] -0.042 | [11] 0.02

TRMT2A (UniProt Q8IZ69)
inactive: [1] -0.031 | [2] -0.128 | [3] -0.091 | [4] -0.003 | [5] 0.022 | [6] 0.03 | [7] -0.03 | [8] -0.003 | [9] 0.018 | [10] -0.062 | [11] 0.1

TMEM87B (UniProt Q96K49)
inactive: [1] -0.098 | [2] -0.062 | [3] -0.266 | [4] -0.1 | [5] 0.135 | [6] 0.057 | [7] 0.021 | [8] 0.096 | [9] -0.032 | [10] -0.117 | [11] 0.063

USO1 isoform 2 (UniProt O60763)
inactive: [1] -0.009 | [2] 0 | [3] -0.101 | [4] -0.024 | [5] 0.032 | [6] 0.018 | [7] 0.032 | [8] 0.059 | [9] -0.035 | [10] -0.013 | [11] -0.017
